Experiment [1] is described as follows: E. coli DRC41 culture turbidity changes, primary screen, E. coli filamentation inducer project, strain DRC41, OD650, 48 h (AID 1152).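 Note: E. coli MC1000 strain DRC41 lacking acrAB efflux pump and sulA.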 Conditions: E. coli DRC41 (acrAB sulA), higher = more signal, called active from +8 up or from −8 down.
Experiment [2] is described as follows: small-molecule binders of probe aLefty1, primary screen, biochemical, small-molecule microarray, 635/667 nm fluorescence (AID 1153).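 Note: score merges spot fluorescence with signal-to-noise ratio from the scanned slide images.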 To be noted: higher = more signal.
Experiment [3] is described as follows: PSAC antagonists in infected red cells, primary screen, cell-based, P. falciparum Indochina, OD700, 1 h (AID 1154). To be noted: P. falciparum Indochina infected RBC osmotic lysis, higher = more signal, called active from +8 up or from −8 down.
A short description of experiment [4]: PSAC antagonists in infected red cells, primary screen, cell-based, P. falciparum Indochina, OD700, 2 h (AID 1155).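 Note: lysis reports solute entry through the parasite surface anion channel PSAC; channel blockers reduce lysis of infected cells.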 Conditions: P. falciparum Indochina infected erythrocytes, osmotic lysis OD700; higher = more signal, called active from +8 up or from −8 down.
The nature of experiment [5]: osmotic lysis modulators in infected erythrocytes, primary screen, PSAC antagonist project, cell-based, P. falciparum Indochina, OD700, 3 h (AID 1156). Conditions: higher = more signal, called active from +8 up or from −8 down.
The nature of experiment [6]: PSAC antagonists in infected red cells, primary screen, cell-based, P. falciparum Indochina, OD700, 18 h (AID 1157). Conditions: P. falciparum Indochina infected erythrocytes, osmotic lysis OD700, 18 h; higher = more signal, called active from +8 up or from −8 down.
The nature of experiment [7]: modulators of S6 phosphorylation in cells, primary screen, cell-based, A549, cytoblot, luminescence, serum-stimulated (AID 1158).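 Note: serum-stimulated A549 lung adenocarcinoma cells; signal is phosphorylated S6 detected by cytoblot immunostaining with HRP secondary.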 To be noted: A549 phospho-S6 cytoblot, 5 h, higher = more signal.
Experiment [8] has as its target NADPH oxidase 2 (Homo sapiens) (UniProt P04839). Nature of the experiment: NOX2-dependent H2O2 signal modulators, primary screen, NOX inhibitor project, cell-based, HEK293-NOX2, PMA-stimulated, Amplex Red fluorescence (AID 1159). Note: test concentration not given here. Conditions: 45 min, higher = more signal, called active from +8 up or from −8 down.
Experiment [9] deals with NADPH oxidase 4 (Homo sapiens) (UniProt Q9NPH5). The experiment can be described thus: NOX4-dependent H2O2 signal modulators, primary screen, NOX inhibitor project, cell-based, HEK293-NOX4, tetracycline-induced, Amplex Red fluorescence (AID 1160). Conditions: 45 min, higher = more signal, called active from +8 up or from −8 down.
NADPH oxidase 4 (Homo sapiens), sequence (Q9NPH5 whole entry, looked up): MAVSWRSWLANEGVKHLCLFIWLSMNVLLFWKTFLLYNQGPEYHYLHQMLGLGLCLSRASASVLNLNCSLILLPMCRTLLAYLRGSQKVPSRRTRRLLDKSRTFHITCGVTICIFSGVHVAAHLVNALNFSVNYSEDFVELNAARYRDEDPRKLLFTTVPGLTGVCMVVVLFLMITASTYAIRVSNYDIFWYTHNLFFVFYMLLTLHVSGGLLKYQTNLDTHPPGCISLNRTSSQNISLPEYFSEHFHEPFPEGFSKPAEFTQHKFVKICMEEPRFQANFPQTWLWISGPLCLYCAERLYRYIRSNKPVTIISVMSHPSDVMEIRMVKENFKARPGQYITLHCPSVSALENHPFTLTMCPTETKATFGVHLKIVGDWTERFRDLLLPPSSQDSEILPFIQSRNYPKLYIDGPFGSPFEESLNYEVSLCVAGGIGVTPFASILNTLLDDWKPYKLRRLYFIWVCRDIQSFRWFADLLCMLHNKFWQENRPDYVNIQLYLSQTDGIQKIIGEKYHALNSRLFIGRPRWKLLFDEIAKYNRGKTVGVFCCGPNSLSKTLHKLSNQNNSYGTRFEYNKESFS
The target of experiment [10] is NADPH oxidase 5 (Homo sapiens) (UniProt Q96PH1). The experiment can be described thus: NOX5-dependent H2O2 signal modulators, primary screen, NOX inhibitor project, cell-based, HEK293-NOX5, Amplex Red fluorescence (AID 1161). To be noted: HEK293-NOX5, ionomycin, 45 min, higher = more signal.
NADPH oxidase 5 (Homo sapiens), sequence (Q96PH1 whole entry, looked up): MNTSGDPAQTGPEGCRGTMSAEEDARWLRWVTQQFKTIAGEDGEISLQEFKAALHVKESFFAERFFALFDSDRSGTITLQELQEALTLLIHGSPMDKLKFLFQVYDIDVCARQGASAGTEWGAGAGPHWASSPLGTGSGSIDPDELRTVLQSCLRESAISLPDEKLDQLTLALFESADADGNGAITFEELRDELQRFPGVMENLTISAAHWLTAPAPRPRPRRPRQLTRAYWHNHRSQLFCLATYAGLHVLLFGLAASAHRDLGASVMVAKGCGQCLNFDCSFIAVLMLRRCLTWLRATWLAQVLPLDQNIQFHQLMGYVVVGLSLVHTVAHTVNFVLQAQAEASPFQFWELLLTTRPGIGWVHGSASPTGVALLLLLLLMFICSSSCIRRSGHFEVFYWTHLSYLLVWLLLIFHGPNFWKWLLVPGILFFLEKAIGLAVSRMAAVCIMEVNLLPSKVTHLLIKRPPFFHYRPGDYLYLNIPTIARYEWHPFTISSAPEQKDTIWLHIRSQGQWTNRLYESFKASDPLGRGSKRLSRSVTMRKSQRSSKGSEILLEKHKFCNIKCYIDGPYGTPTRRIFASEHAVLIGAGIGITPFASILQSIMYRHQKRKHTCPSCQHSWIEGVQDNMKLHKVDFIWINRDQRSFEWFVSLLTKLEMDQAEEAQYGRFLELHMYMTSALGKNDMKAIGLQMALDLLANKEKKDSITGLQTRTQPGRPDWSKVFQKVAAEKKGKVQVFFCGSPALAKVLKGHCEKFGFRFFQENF
Experiment [11] in a line: A549 cell viability effects, profiling panel, calcein-AM fluorescence, 48 h, basal (AID 1162). Note: test concentration not given here. To be noted: higher = more signal.
Experiment [12] in a line: adipocyte viability effects, profiling panel, cell-based, 3T3-L1 adipocytes, calcein-AM fluorescence, 48 h, basal (AID 1163). Note: test concentration not given here. To be noted: 3T3-L1 adipocytes viability, higher = more signal.
Experiment [13] can be described thus: HepG2 cell viability effects, profiling panel, calcein-AM fluorescence, 48 h, basal (AID 1164). Note: test concentration not given here. To be noted: higher = more signal.
The nature of experiment [14]: MM1S cell viability effects, profiling panel, calcein-AM fluorescence, 48 h, basal (AID 1165).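 Note: viability of MM1S multiple myeloma cells under basal unstimulated conditions; test concentration not given here.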 Conditions: higher = more signal.
Experiment [15] in a line: basal RPMI8226 viability, no added stimulus, profiling panel, cell-based, calcein-AM fluorescence, 48 h, PK04 Diversity Set (AID 1166).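 Note: cells grown under basal conditions without added stimulus; test concentration not given here.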 Conditions: RPMI8226 myeloma viability, higher = more signal.
A short description of experiment [16]: basal HepG2 mitochondrial membrane potential changes, profiling panel, cell-based, JC-1 fluorescence, 24 h, 100 nL compound (AID 1167). Note: test concentration not given here. To be noted: higher = more signal.
Experiment [17] is described as follows: basal 3T3-L1 adipocyte mitochondrial potential changes, profiling panel, cell-based, JC-1 fluorescence, 3T3-L1 adipocytes, 24 h, 100 nL compound (AID 1168). Note: test concentration not given here. Conditions: JC-1 mitochondrial fluorescence, higher = more signal, called active from +8 up or from −8 down.
The nature of experiment [18]: basal RPMI8226 mitochondrial membrane potential changes, profiling panel, cell-based, JC-1 fluorescence, 24 h, 100 nL compound (AID 1169). Note: test concentration not given here. To be noted: RPMI8226 myeloma, JC-1 mitochondrial potential fluorescence, higher = more signal.
Experiment [19] can be described thus: basal MM1S mitochondrial membrane potential changes, profiling panel, cell-based, JC-1 fluorescence, 24 h, 100 nL compound (AID 1170). Note: test concentration not given here. Conditions: higher = more signal.
The nature of experiment [20]: A549 lung cancer cell viability effects, profiling panel, resazurin fluorescence, 24 h, PK04 Diversity Set (AID 1171). Note: test concentration not given here. To be noted: higher = more signal, called active from +8 up or from −8 down.

We go through five compounds from PubChem BioAssay.

Activity calls are given as the source filed them.

NADPH oxidase 2 (Homo sapiens), sequence (P04839 whole entry, looked up): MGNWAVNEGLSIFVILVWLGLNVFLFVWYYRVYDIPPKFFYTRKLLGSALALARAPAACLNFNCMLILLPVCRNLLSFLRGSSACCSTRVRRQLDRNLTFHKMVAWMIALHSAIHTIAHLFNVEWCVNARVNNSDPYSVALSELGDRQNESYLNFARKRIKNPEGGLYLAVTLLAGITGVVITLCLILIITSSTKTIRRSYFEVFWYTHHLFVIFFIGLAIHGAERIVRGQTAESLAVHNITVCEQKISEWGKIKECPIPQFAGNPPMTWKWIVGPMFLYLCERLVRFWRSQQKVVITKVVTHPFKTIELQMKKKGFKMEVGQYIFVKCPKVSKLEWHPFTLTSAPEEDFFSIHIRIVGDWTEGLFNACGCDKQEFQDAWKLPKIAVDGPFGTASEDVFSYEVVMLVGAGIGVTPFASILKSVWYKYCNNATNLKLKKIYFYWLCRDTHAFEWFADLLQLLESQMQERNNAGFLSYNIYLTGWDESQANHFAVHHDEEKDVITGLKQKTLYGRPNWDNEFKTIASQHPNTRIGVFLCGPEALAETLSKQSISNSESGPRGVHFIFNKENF

`CO[C@@H]1COC(=O)[C@@H](C)NC(=O)CC=C[C@@H](C)[C@H](NS(=O)(=O)c2ccc(C)cc2)COC(=O)[C@H](C)NC(=O)CC=C[C@H]1C`: the z-score in [1] is 0.69 (inactive); in [3], 0.079 (inactive); in [4], -0.121 (inactive); in [5], -0.361 (inactive); in experiment [6], -0.0378 (inactive); in [7] it was -0.363. In addition, the z-score is 0.931 (inactive) in experiment [8]; 0.649 (inactive) in experiment [9]; -0.165 in experiment [10]; 0.458 in experiment [11]; 0.177 in [12]; 0.196 in experiment [13]. In addition, the z-score was -0.0848 in experiment [14]; -0.036 in experiment [15]; -0.125 in experiment [16]; -0.172 (inactive) in experiment [17]; 0.51 in [18]; 0.468 in [19]. The z-score in experiment [20] is 1.33 (inactive). Besides, the composite z-score in experiment [2] was -0.145.
With `Cn1c(=O)n2n(c1=O)[C@H]1[C@H](O)[C@@H]3O[C@@H]3C(=O)[C@H]1CC2`, the z-score was 0.498 (inactive) in [1]; -0.259 (inactive) in experiment [3]; -0.0607 (inactive) in experiment [4]; -0.596 (inactive) in experiment [5]; 0.18 (inactive) in [6]; -0.0231 in experiment [7]. The z-score was -1.2 (inactive) in [8]; 0.171 (inactive) in experiment [9]; 0.888 in [10]; 0.365 in experiment [11]; -0.137 in experiment [12]; 0.902 in experiment [13]. For the same compound, the z-score in experiment [14] is -0.382; in experiment [15] it was 0.308; in [16] it was 0.45; in experiment [17], 0.194 (inactive); in experiment [18], 0.731; in [19] it was 0.0623. Also, in experiment [20], the z-score was -0.495 (inactive). Besides, the composite z-score in [2] was -0.0984.
With `COC(=O)CC=C[C@@H](C)[C@@H](C=NOCC[C@@H]1C=C[C@H](OC(C)=O)[C@@H](COC(C)=O)O1)NS(=O)(=O)c1ccc(C)cc1`, the z-score in experiment [1] was 0.385 (inactive); in experiment [3], 0.944 (inactive); in [4], 0.107 (inactive); in experiment [5], -0.113 (inactive); in experiment [6], 0.196 (inactive); in experiment [7] it was -0.879. Moreover, the z-score in experiment [8] is 0.174 (inactive); in experiment [9], 0.911 (inactive); in experiment [10], -0.075; in experiment [11], 0.498; in experiment [12], 0.037; in [13] it was -0.726. For the same compound, the z-score was 0.212 in experiment [14]; -0.128 in experiment [15]; -0.716 in experiment [16]; -1.63 (inactive) in experiment [17]; 0.533 in experiment [18]; 0.0173 in [19]. Further, the z-score in experiment [20] is -0.364 (inactive). The compound also returned a composite z-score in experiment [2] of 0.212.
Turning to `CCOC(=O)[C@H](CC(C)C)NC(=O)CCC1CC(OC(=O)NCCc2ccc(F)cc2)CC2(CCCC(COC(=O)NCC3CCCCC3)O2)O1` (stereo not given in full), the z-score in experiment [1] was -1.12 (inactive); in experiment [3], 2.04 (inactive); in experiment [4], 0.132 (inactive); in experiment [5] it was 0.107 (inactive); in experiment [6], -0.341 (inactive); in [7], 0.673. Also, the z-score in experiment [8] was -0.202 (inactive); in experiment [9], 0.728 (inactive); in experiment [10] it was 0.123; in [11], -0.656; in [12], 0.0504; in [13], -0.843. For the same compound, the z-score was -0.222 in [14]; 0.444 in [15]; -1.77 in [16]; -0.293 (inactive) in experiment [17]; -0.168 in experiment [18]; -0.24 in [19]. For the same compound, in experiment [20], the z-score is 0.21 (inactive). The composite z-score in [2] is -0.169.
Regarding `CC[C@@H](c1ccccc1)n1c(=O)n2n(c1=O)[C@H]1[C@H](O)[C@@H]3O[C@@H]3C(=O)[C@H]1CC2`, the z-score is 0.289 (inactive) in experiment [1]; -0.48 (inactive) in experiment [3]; -0.38 (inactive) in experiment [4]; -0.0399 (inactive) in experiment [5]; -0.139 (inactive) in [6]; -0.126 in experiment [7]. In addition, the z-score in experiment [8] was -6.29 (inactive); in experiment [9] it was -0.0502 (inactive); in experiment [10], 0.324; in [11], -0.0457; in [12] it was 1.16; in experiment [13] it was -0.481. In addition, the z-score in experiment [14] was -3.07; in experiment [15], -2.84; in experiment [16] it was -0.914; in [17] it was -0.491 (inactive); in [18], -0.924; in experiment [19], -1.72. Besides, the z-score in [20] is -0.565 (inactive). In experiment [2], the composite z-score is -0.101.
